PubChem BioAssay AID995 (National Center for Advancing Translational Sciences (NCATS), 2007)
Screen size: about 72,000 compounds; about 710 (0.99%) were called active. Entries that show only a call come without a potency. Another 7% or so got no clear call; they are omitted. The sample as a whole holds a higher share of actives than the screen did. Unmarked numbers belong to inactive results. The call rests on the fitted dose curve; in most records, active means well fitted inhibition curve with a large enough effect; inconclusive means small, poorly fitted or top-dose-only effect; inactive means no such curve, though single readings can be large or run the other way.

assay: qHTS Assay for Inhibitors of the ERK Signaling Pathway using a Homogeneous Screening Assay; details: HEK293-V1b, vasopressin-stimulated pERK AlphaScreen; series mostly up to 57.5 µM; further: nearly all actives have a fitted effect of over 55% in size
Summary of the method: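 HEK293 cells stably expressing V1b receptor, preincubated 30 min at 37 °C with compound, then stimulated 5 min with 25 nM vasopressin. Phospho-ERK by AlphaScreen SureFire after 5 h RT; normalized to DMSO and vasopressin; AC50 by Hill fit.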
Potency means the concentration at half of the fitted maximal effect.

| SMILES | Potency | activity, negative = inhibition |
| --- | --- | --- |
| CC1(C)OC2CC3C4CCC5=CC(=O)CCC5(C)C4(F)C(O)CC3(C)[C@]2(C(=O)CCl)O1 (stereo partly specified) | inactive |  |
| FC(F)(F)c1ccccc1-c1cc(NCc2ccccc2)ncn1 | inactive |  |
| COC(=O)[C@@H]1C[C@@]2(O)[C@H](O)[C@H](O)[C@H](O)C[C@H]2N1Cc1ccc(C)s1 | inactive |  |
| O=C(c1ccco1)N1CCC2(CC1)CN(c1ncccn1)C2 | inactive |  |
| Cc1ccnc(SCCn2c(Br)nc3c2c(=O)[nH]c(=O)n3C)n1 | inactive |  |
| CC1(C)C=CC(=O)[C@]2(C)C1CC(=O)[C@]1(C)C2CC[C@@]2(C)C(c3ccoc3)OC(=O)C3OC321 (stereo partly specified) | inactive |  |
| CCCCNc1nc(C)nc2c1nc(-c1ccccc1)n2CCCCN(CC)CC | inactive |  |
| O=C(Nc1c[nH]c(=O)[nH]c1=O)Oc1ccccc1 |  | -1.65% [at 11.5 µM] |
| Cc1oc2nc(SCC(=O)NCc3cccnc3)nc(N)c2c1C | inactive |  |
| NS(=O)(=O)c1cc(Cl)c(Cl)c(S(N)(=O)=O)c1 | inactive |  |
| CC1(C)OC2CO[C@]3(COS(N)(=O)=O)OC(C)(C)OC3C2O1 (stereo partly specified) | inactive |  |
| O=C(OCC(COC(=O)c1ccccc1)(COC(=O)c1ccccc1)COC(=O)c1ccccc1)c1ccccc1 | inactive |  |
| Cc1ccc(S(=O)(=O)Nc2ccc3ncccc3c2)cc1 | inactive |  |
| c1nc(COc2nsnc2N2CCOCC2)cs1 | inactive |  |
| COCCn1c(=O)c(-c2cc(F)cc(F)c2)nc2cncnc21 | inactive |  |
| Cn1c(=O)c(-c2ccccc2)nc2cnc(N3CCNCC3)nc21 | inactive |  |
| Cn1nnnc1SCC(=O)N1CCN(Cc2ccccc2)CC1 | 31.6 µM (active) |  |
| C=CCOC(=O)C(C(C)=O)C(NC(=O)OC)c1ccccc1 (stereo unspecified) |  | 29.5% [at 11.5 µM] |
| Cc1ccc(OCC(=O)Nc2ccc(-c3nnc(-c4ccco4)o3)cc2)cc1 | inactive |  |
| Clc1ccc(C2[C@H]3CN(CC4CCCCC4)[C@H](c4ccccc4)C34CC2(c2cccnc2)C4)cn1 (stereo partly specified) | inactive |  |
| C=CC(=O)OCCOCCOCCOCCOC(=O)C=C | inactive |  |

| SMILES | Potency | activity, negative = inhibition |
| --- | --- | --- |
| COc1c(C(C)C)oc2cc3oc(=O)ccc3cc12 | inactive |  |
| C=C1C(=O)C23C(O)C1CCC2[C@]12COC3(O)C(O)C1C(C)(C)CC[C@H]2O (stereo partly specified) | inactive |  |
| Fc1ccc2[nH]c3c(N4CCSCC4)ncnc3c2c1 | 12.6 µM (active) |  |
| CC1OC(OCC2OC(Oc3c(-c4ccc(O)c(O)c4)oc4cc(O)cc(O)c4c3=O)C(O)C(O)C2O)[C@@H](O)C(O)C1O (stereo partly specified) | inactive |  |
| Cc1c(S(=O)(=O)O)oc2c1C(=O)C(=O)c1c-2ccc2c1CCCC2(C)C | inactive |  |
| CC(=O)O[C@]1(C(C)=O)CC[C@@H]2[C@@H]3C=C(C)C4=CC(=O)CC[C@@]4(C)[C@H]3CC[C@]21C |  | 35.5% [at 25.7 µM] |
| CCC1=C(OC(=O)N(CC)CC)N2C(=O)OC(=NCCc3c[nH]c4ccccc34)[C@]2(C)[C@H]2C1=CC[C@H]1C(=O)N(CC)C(=O)[C@H]12 | inactive |  |
| CCC(C)C(N)C1=NC(C(=O)NC(CC(C)C)C(=O)NC(CCC(=O)O)C(=O)NC(C(=O)NCCCCC2NC(=O)C(CC(N)=O)NC(=O)C(CC(=O)O)NC(=O)C(Cc3cnc[nH]3)NC(=O)C(Cc3ccccc3)NC(=O)C(C(C)CC)NC(=O)C(CCCN)NC2=O)C(C)CC)CS1 (stereo unspecified) | inactive |  |
| Cn1cccc1C(=O)N1CCC2(CC1)CN(c1cccc(-c3ccccc3)c1)C2 | inactive |  |
| CCC[C@@H]1C[C@@]1(CCC)C(NS(=O)(=O)c1cccc2cccnc12)c1ccc(Cl)cc1 (stereo partly specified) | inactive |  |
| Cn1c(=O)[nH]c(=O)c2c1nc(Br)n2CCCCSc1nc2ccccc2o1 | 31.6 µM (active) |  |
| COC(=O)C1=C(C)NC(=O)NC1/C=C/c1ccccc1 (stereo unspecified) | inactive |  |
| O=C(c1cnccn1)N1CCC2(CCCN(Cc3ccccc3)C2)CC1 | inactive |  |
| COc1ccc(C[C@H](N)C(=O)N[C@@H]2[C@H](O)[C@H](n3cnc4c(N(C)C)ncnc43)O[C@@H]2CO)cc1 | inactive |  |
| O=C1NS(=O)(=O)c2ccccc21 | inactive |  |
| CC1C(O)CC2C(C(=O)O)=CO[C@@H](O[C@H]3OC(CO)C(O)C(O)C3O)C21 (stereo partly specified) | inactive |  |
| COc1ccccc1-c1nnc(SCC(=O)N2CC(C)CC(C)C2)o1 (stereo unspecified) | inactive |  |
| Cc1nc2cnc(N3CCNCC3)nc2n(CCc2ccccc2)c1=O | inactive |  |
| COc1ccccc1OCCNCC(O)COc1cccc2[nH]c3ccccc3c12 (stereo unspecified) | inactive |  |
| CCC(CCC(C)C1CCC2C3CC=C4CC(O)CC[C@@]4(C)C3CC[C@@]12C)C(C)C (stereo partly specified) | inactive |  |
| COC(=O)NC(c1ccccc1)[C@]1(C(C)=O)CCCC1=O (stereo partly specified) |  | -3.18% [at 11.5 µM] |

| SMILES | Potency | activity, negative = inhibition |
| --- | --- | --- |
| COC(=O)[C@@]1(Cc2ccc(OC)cc2)[C@H]2c3cc(C(=O)N4CCCC4)n(Cc4ccc(OC(F)(F)F)cc4)c3C[C@H]2CN1C(=O)c1ccccc1 | inactive |  |
| CC(C)CO | inactive |  |
| COc1ccccc1-c1nnc(SCC(=O)Nc2ccccc2)o1 | 25.1 µM (active) |  |
| FC(F)(F)c1ccc(CN2C[C@@H]3C(c4ccccc4)C4(c5ccccc5)CC3(C4)[C@H]2c2ccccc2)cc1 (stereo partly specified) | inactive |  |
| CCn1c(SCC(=O)Nc2nc3ccc(OC)cc3s2)nnc1-c1ccoc1C | inactive |  |
| CC1=C(C(=O)OCc2ccccc2)C(c2ccc(C(F)(F)F)cc2)NC(=O)N1CCCCCC(=O)O (stereo unspecified) | inactive |  |
| COC(=O)[C@@H]1C[C@@]2(O)[C@@H](O)[C@@H](O)[C@@H](O)C[C@H]2N1Cc1ccc(C)s1 | inactive |  |
| CC(C)NC[C@H](O)c1ccc2ccccc2c1 | inactive |  |
| O=C(c1cc(C(F)(F)F)cc(C(F)(F)F)c1)N1CCC[C@@]2(CCN(c3ccccn3)C2)C1 | inactive |  |
| COc1ccc(C2CC(=O)c3c(O)cc(OC4OC(COC5OC(C)C(O)C(O)C5O)C(O)C(O)C4O)cc3O2)cc1O (stereo unspecified) | inactive |  |
| O=C(CSc1n[nH]c(-c2cccnc2)n1)Nc1ccnc2ccccc12 | 20 µM (active) |  |
| Cc1c(C)c2c(c(C)c1O)CC[C@@](C)(CN1CCN(c3cc(N4CCCC4)nc(N4CCCC4)n3)CC1)O2 | inactive |  |
| CC(C)=CC1C(C(=O)O)C1(C)C (stereo unspecified) | inactive |  |
| Oc1ccc2c(c1)OCC1c3cc4c(cc3OC21)OCO4 (stereo unspecified) | inactive |  |
| C/C(=C\C(=O)c1ccccc1)Nc1cccc(O)c1 | 7.94 µM (active) |  |
| CC(=O)OCC(=O)C1CCC2C3CCC4=CC(=O)CC[C@@]4(C)C3CC[C@]12C (stereo partly specified) | inactive |  |
| C=CC(=O)c1ccc2ccccc2c1 | 10 µM (active) |  |
| CN(C(=O)CN(CCO)CC(=O)N(C)C(C)(C)Cc1ccccc1)C(C)(C)Cc1ccccc1 | inactive |  |
| CN1CC(=O)N=C1N | inactive |  |
